From PubChem BioAssay (Tox21)
Inconclusive results are not listed. A call without a number means that no potency is given here. More than one record can exist for a structure, and the calls need not agree. The source made the active and inactive calls. Unless noted, calls come from the whole dose curve; as a rule, active = well fitted curve in the direction sought with a large enough effect in the repeat runs; inconclusive = weak or mixed curves; inactive = no such curve, though single readings can be large; an effect the other way counts as inactive or inconclusive.

Columns and labels:
[1] = qHTS assay to identify small molecule agonists of H2AX (AID 1224845; active = well fitted activation curve with a large enough effect in the signal ratio in the repeat runs, not every such curve was filed as active; the % refers to the signal ratio)
Method in brief: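 Wild-type CHO-K1 cells plated overnight, then exposed 3 hr at 37C to compounds at 15 concentrations (0.76% DMSO). Lysed, then HTRF anti-pH2AX(S139)-cryptate/anti-H2AX-d2 detection after 24 hr at room temperature; emissions 665 and 620 nm.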

[2] = qHTS assay to identify small molecule agonists of the hypoxia (HIF-1) signaling pathway (AID 1224846; active = well fitted activation curve with a large enough effect in the signal ratio in the repeat runs, not every such curve was filed as active; the % refers to the signal ratio)
Method in brief: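 ME-180 HRE-bla reporter cells; compounds in DMSO, 17 h at 37C; read-out beta-lactamase via CCF4-AM FRET.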

[3] = qHTS assay to identify small molecule agonists of H2AX - cell viability counter screen (AID 1224847; calls by dose curve; note: nearly all actives have a fitted effect of over 30% in size; note: potency is the fitted concentration of half-maximal effect)
Method in brief: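 Viability of CHO-K1 (wild type) cells after 3 hr compound exposure was measured by CellTiter-Glo luminescence.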

[4] = qHTS RealTime-Glo MT Cell Viability Assay in HEK293 cells - 32 hour (AID 1224868); note: top concentration of the series differs between compounds; nearly all actives have a fitted effect of over 50% in size
Method in brief: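 Assay medium contained NanoLuc luciferase plus cell-permeant prosubstrate, added with HEK293 cells at 600 cells/well. After 5 h at 37 C/5% CO2 compounds were added; plates stayed at 37 C for 40 h with serial luminescence reads.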

[5] = A CellTox Green Cytotoxicity Assay to monitor cytotoxicity in HEK293 cells - 0 hour (AID 1224869); note: nearly all actives have a fitted effect of over 50% in size
Method in brief: (§1)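 Real-time, in one plate: 600 HEK293 cells/well with dead-cell DNA dye, pinned compound after 5 h, 37 C incubation over 40 h; viable cells give no appreciable fluorescence.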

[6] = qHTS RealTime-Glo MT Cell Viability Assay in HepG2 cells - 40 hour (AID 1224870); note: nearly all actives have a fitted effect of over 50% in size
Method in brief: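 HepG2 cells mixed with RealTime-Glo MT reagents (NanoLuc plus cell-permeant prosubstrate) were seeded at 600 cells/well, incubated 5 h at 37 C/5% CO2, then pinned with compounds in DMSO; nonlytic luminescence tracked viability during 40 h treatment.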

[7] = A CellTox Green Cytotoxicity Assay to monitor cytotoxicity in HEK293 cells - 40 hour (AID 1224871); note: nearly all actives have a fitted effect of over 45% in size; note: potency is the fitted concentration of half-maximal effect
Method in brief: as §1

[8] = qHTS RealTime-Glo MT Cell Viability Assay in HepG2 cells - 24 hour (AID 1224867); note: nearly all actives have a fitted effect of over 50% in size
Method in brief: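 qHTS, HepG2, 600 cells/well, RealTime-Glo (NanoLuc + prosubstrate) added with cells; 5 h preincubation; DMSO compound addition; 37 C; luminescence at 0/8/16/24/32/40 h.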

[9] = qHTS assay to identify small molecule antagonists of the estrogen related receptor (ERR) signaling pathway from Tox21 library (AID 1224848); note: nearly all actives have a fitted effect of over 50% in size
Method in brief: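 First, 2,000 ERR cells per well were plated and held 6 h at 37 C/5% CO2. Next, compounds in DMSO were pinned in and left 18 h at 37 C. Finally, ONE-Glo was added and luminescence read after 30 min at room temperature.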

[10] = qHTS assay to identify small molecule agonists of the estrogen related receptor (ERR) signaling pathway from Tox21 library (AID 1224849; calls by dose curve; note: nearly all actives have a fitted effect of over 15% in size); details: ERR reporter cell line, ONE-Glo luciferase, 18 h; at 92.4 µM (top of the series) unless noted
Method in brief: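 Luciferase activity in ERR pathway reporter cells served as the agonist readout; exposure lasted 18 h at 37 C, with ONE-Glo detection after 30 min at room temperature.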

| SMILES | outcome [1] | outcome [2] | Potency [3] | Potency [4] | outcome [5] | Potency [6] | Potency [7] | Potency [8] | Potency [9] | activity change, positive = activation [10] |
| --- | --- | --- | --- | --- | --- | --- | --- | --- | --- | --- |
| O=C/C=C/c1ccco1 | inactive | inactive | inactive | inactive | inactive | inactive | inactive |  |  |  |
| O=C1CC(=O)NC(=O)N1 | inactive | inactive | inactive | inactive |  | inactive | inactive |  |  |  |
| ClC1=C(Cl)C2(Cl)C(CBr)CC1(Cl)C2(Cl)Cl (centres undefined) | inactive | inactive | 113 µM (active) and inactive |  | inactive | inactive | 54.9 µM (active) and inactive | inactive |  |  |
| CCCCCCC1CCOC1=O (centres undefined) | inactive |  | inactive | inactive | inactive | inactive | inactive | inactive | inactive | 0.0938% (inactive) |
| CCCCCCCC(=O)Cl | inactive | inactive | inactive |  | inactive | inactive | inactive | inactive |  |  |
| CC(C)N(Cc1ccccc1)C(=O)C(C)(C)C | inactive | inactive |  | inactive | inactive |  | inactive | inactive |  |  |
| NNC(N)=O | inactive |  | inactive | inactive |  | inactive | inactive | inactive |  |  |
| CCC1(c2cccc(O)c2)CCCCN(C)C1 (centres undefined) | inactive |  | inactive |  | inactive | inactive | inactive | inactive |  |  |
| C=C(C)[C@H]1CN[C@H](C(=O)O)[C@H]1CC(=O)O | inactive |  | inactive | inactive | inactive |  | inactive |  |  |  |
| O=C(Cl)c1ccccc1 |  | inactive | inactive | inactive | inactive | inactive | inactive | inactive | inactive | 7.58% (inactive) |
| N[C@@H](Cc1ccc(Oc2cc(I)c(O)c(I)c2)c(I)c1)C(=O)O | inactive |  | inactive | inactive | inactive | inactive | inactive | inactive |  |  |
| CC(C)(N)Cc1ccccc1Cl |  | inactive | inactive | inactive | inactive | inactive | inactive | inactive | inactive | -8.42% [at 42.5 µM] (inactive) |
| CCC(C)C(C)(COC(N)=O)COC(N)=O (centres undefined) |  | inactive | inactive | inactive |  | inactive | inactive | inactive | inactive | 1.95% [at 42.5 µM] (inactive) |
| CCNc1nc(Cl)nc(NC(C)(C)C)n1 | inactive |  | inactive | inactive | inactive | inactive | inactive | inactive |  |  |
